Experimental data as given in paper PMC3218832.

Legend:
Test in all cases: protein binding microarray; high values mean tight binding
Settings in all cases: dsDNA, one strand shown
RELARELA (p65 homodimer) = RELARELA (p65 homodimer) (Homo sapiens, UniProt Q04206 1-307)
p50p50 homodimer = p50p50 homodimer (Homo sapiens, UniProt P19838 7-356)
p52p52 homodimer = target: T1, p52p52 homodimer (Homo sapiens, UniProt Q00653 4-332)
T1 sequence: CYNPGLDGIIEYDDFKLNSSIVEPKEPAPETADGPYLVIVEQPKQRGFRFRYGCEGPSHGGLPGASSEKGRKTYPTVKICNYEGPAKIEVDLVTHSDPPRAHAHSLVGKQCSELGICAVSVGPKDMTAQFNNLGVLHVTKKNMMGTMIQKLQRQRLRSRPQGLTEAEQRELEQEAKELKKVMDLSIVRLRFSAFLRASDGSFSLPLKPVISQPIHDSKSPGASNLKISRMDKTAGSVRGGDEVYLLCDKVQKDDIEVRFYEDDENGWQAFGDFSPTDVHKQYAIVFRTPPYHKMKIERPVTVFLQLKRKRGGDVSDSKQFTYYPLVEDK

[1] = target: RELA (p65) subunit of heterodimer;p50 subunit (Homo sapiens;Homo sapiens, UniProt Q04206;P19838 1-307;7-356)
[2] = target: RELA (p65) subunit of heterodimer;p52 subunit (Homo sapiens;Homo sapiens, UniProt Q04206;Q00653 1-307;4-332)
RELB subunit;p50 subunit = RELB subunit;p50 subunit (Homo sapiens;Homo sapiens, UniProt Q01201;P19838 120-401;7-356)
RELB subunit;p52 subunit = target: T2, RELB subunit;p52 subunit (Homo sapiens;Homo sapiens, UniProt Q01201;Q00653 120-401;4-332)
T2 sequence 1: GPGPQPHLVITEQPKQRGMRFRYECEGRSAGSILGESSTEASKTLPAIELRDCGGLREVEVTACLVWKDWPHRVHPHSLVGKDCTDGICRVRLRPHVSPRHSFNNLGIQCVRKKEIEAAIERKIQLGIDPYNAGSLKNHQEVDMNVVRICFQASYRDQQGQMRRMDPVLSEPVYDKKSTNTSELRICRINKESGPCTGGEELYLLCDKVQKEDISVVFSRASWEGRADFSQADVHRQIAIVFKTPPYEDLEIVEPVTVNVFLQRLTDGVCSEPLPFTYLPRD
T2 sequence 2: T1 sequence

[3] = target: C-Rel subunit;p50 subunit (Homo sapiens;Homo sapiens, UniProt Q04864;P19838 1-285;7-356)
[4] = target: T3, C-Rel subunit;p52 subunit (Homo sapiens;Homo sapiens, UniProt Q04864;Q00653 1-285;4-332)
T3 sequence 1: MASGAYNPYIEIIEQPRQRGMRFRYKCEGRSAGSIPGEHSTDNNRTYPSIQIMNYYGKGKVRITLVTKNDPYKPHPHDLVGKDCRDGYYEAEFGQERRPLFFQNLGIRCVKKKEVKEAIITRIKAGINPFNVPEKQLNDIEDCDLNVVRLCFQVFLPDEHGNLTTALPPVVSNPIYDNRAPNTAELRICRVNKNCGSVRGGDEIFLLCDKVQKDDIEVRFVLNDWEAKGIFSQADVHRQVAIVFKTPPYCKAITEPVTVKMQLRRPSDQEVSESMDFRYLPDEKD
T3 sequence 2: T1 sequence

Chain of p50p50 homodimer (P19838 7-356): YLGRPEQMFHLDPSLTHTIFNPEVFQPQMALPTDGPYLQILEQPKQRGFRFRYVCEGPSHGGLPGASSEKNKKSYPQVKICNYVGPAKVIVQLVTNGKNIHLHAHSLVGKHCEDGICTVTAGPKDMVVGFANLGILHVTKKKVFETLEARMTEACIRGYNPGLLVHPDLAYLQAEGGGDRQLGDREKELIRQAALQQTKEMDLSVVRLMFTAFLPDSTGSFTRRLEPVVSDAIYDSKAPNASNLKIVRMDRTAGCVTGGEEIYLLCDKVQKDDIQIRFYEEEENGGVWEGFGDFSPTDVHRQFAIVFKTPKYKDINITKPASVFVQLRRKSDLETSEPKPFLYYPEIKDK
Chain of RELA (p65) subunit of heterodimer;p50 subunit (Q04206 1-307, chain 1 of 2): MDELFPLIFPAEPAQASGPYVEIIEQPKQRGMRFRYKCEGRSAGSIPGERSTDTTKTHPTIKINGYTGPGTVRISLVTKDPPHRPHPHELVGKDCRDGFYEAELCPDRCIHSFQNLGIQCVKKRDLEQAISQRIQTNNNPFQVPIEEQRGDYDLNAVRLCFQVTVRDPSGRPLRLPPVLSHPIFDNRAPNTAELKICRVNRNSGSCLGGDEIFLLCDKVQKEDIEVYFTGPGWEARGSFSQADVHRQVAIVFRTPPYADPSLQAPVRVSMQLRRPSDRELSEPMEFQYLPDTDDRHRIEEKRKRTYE
Chain of RELA (p65) subunit of heterodimer;p50 subunit (P19838 7-356, chain 2 of 2): as the sequence (P19838 7-356) above
Chain of RELARELA (p65 homodimer) (Q04206 1-307): as the sequence (Q04206 1-307, chain 1 of 2) above

| Sequence | binding signal (RELARELA (p65 homodimer)) [z-score] | binding signal (p50p50 homodimer) [z-score] | binding signal (p52p52 homodimer) [z-score] | binding signal [1] [z-score] | binding signal [2] [z-score] | binding signal (RELB subunit;p50 subunit) [z-score] | binding signal (RELB subunit;p52 subunit) [z-score] | binding signal [3] [z-score] | binding signal [4] [z-score] |
| --- | --- | --- | --- | --- | --- | --- | --- | --- | --- |
| CAGAAAGTCCT | 1.03 | -0.724 | -0.508 | -0.351 | -0.61 | -0.693 | -0.785 | -0.362 | -0.371 |
| CGATTGTCCCT | 0.353 | 1.16 | 1.18 | 0.871 | 0.943 | 1.29 | 1.27 | 0.77 | 0.66 |
| AGGTGATTCCC | 1.45 | 0.701 | 3.04 | 1.59 | 2.15 | 1.33 | 2.11 | 1.81 | 2.88 |
| CGAATATTCCC | 1.87 | 0.695 | 0.525 | 0.873 | 0.929 | 0.405 | 0.536 | 0.941 | 0.858 |
| AGAAAATCCCT | 1.08 | 1.27 | 1.8 | 1.28 | 1.37 | 1.49 | 1.61 | 1.12 | 1.62 |
| CAGATGTTCCT | -0.208 | -2.01 | -0.586 | -0.746 | -0.87 | -1.02 | -0.843 | -1.15 | -0.842 |
| CAGTTGACCCT | -0.398 | -0.922 | -0.533 | -0.555 | -0.554 | -0.526 | -0.777 | -1.18 | -0.639 |
| AGAGGTCTCCC | 0.0815 | -0.751 | -0.27 | -0.391 | -0.315 | -0.0782 | -0.00582 | -0.507 | -0.363 |
| CAAAAGTTCCC | 1.7 | 0.79 | 0.496 | 0.839 | 0.661 | 0.674 | 0.512 | 0.746 | 0.598 |
| GGATGCGTCCT | 0.00389 | -1.17 | -0.665 | -1.04 | -0.853 | -1.18 | -0.816 | -1.72 | -0.907 |
| GAAGGCTCCCT | -0.795 | -1.03 | -0.473 | -0.74 | -0.784 | -0.594 | -0.67 | -1.02 | -0.773 |
| GAGTATATCCT | -0.264 | -1.06 | -0.578 | -0.876 | -0.768 | -1 | -0.866 | -1.36 | -0.891 |
| GGGTACTCCCC | 1.34 | 0.682 | 3.13 | 1.82 | 2.75 | 1.95 | 1.96 | 1.45 | 2.17 |
| GAGTTCTCCCC | 0.519 | 1.01 | 0.732 | 1.01 | 1.01 | 1.23 | 1.07 | 1.15 | 0.673 |
| CAATAGCCCCT | -0.581 | 1.17 | 0.673 | 0.506 | 0.808 | 0.574 | 0.89 | 0.189 | 0.555 |
